# MITF primary – blocks human microphthalmia-associated transcription factor; O75030; hit rate 0.91% among 650,000; AlphaScreen MITF homodimerization, bead proximity signal; AID 1259374; inhibition, % at 2.6 µM; in the data active = inhibition above about 50%;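 also: 0% = vehicle wells with protein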
# FBW7 activator – human FBW7 E3 ligase activation, primary screen; Q969H0; AlphaScreen FBW7–phospho-cyclin E peptide binding, activator screen; normalized activity (activation), % at 26.1 µM; hit rate 0.13% among 650,000; in the data active = normalized activity above about 1.9%;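 also: purified mutant Fbw7 with reduced substrate affinity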
# TEAD-YAP block – TEAD-YAP interaction inhibition; hit rate 1.4% among 640,000; HEK-TIYL cells, TEAD-Gal4/YAP UAS-luciferase luminescence; AID 1259422; inhibition, % at 9.12 µM; in the data active = inhibition above about 32%;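 also: 0% = median of test compound wells and 100% = reference inhibitor wells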
# GPR151 ag – human GPR151 activation; activation, % at 11.2 µM; PathHunter beta-arrestin GPR151 cells, luminescence; hit rate 1% among 650,000; in the data active = activation above about 4.9%;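 also: 0% = median of compound wells and 100% = cells with positive control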
# * hit, by the source's call. An excerpt weighted towards active compounds, which were near 3.5% of everything screened.
SMILES,MITF primary,FBW7 activator,TEAD-YAP block,GPR151 ag
O=C(CCc1ccccc1)Nc1cc([N+](=O)[O-])ccc1F,16.7,-0.6,61.1*,0.3
NC1=NC(=Nc2ccc(N3CCOCC3)cc2)c2ccccc21,-12.1,-0.4,47.8*,-0.3
CCN1C(=O)/C(=N\N2C(=O)CSC2=S)c2ccccc21,16.1,-0.1,3.6,-0.2
CO[C@H]1O[C@@H]2O[C@@]3(C)CC[C@H]4[C@H](C)CC[C@@H]([C@H]1C)[C@@]24OO3,8.9,0.1,1.8,1.3
Cc1ccc(OCC(=O)NC2CCCCC2)cc1C,-3.6,0.3,-17.5,-0.6
Cc1ccn2cc(-c3ccccc3Cl)nc2c1,11.2,0.2,70.7*,-6.5
Fc1ccc(-c2cn3nc4c(nc3n2)CCCC4)cc1,3.5,-0.1,40.0*,-9.6
c1ccc2c(c1)CC(N1CCCC(c3ccn[nH]3)C1)C2 (stereo not given),6.6,-0.1,-7.8,0.4
CCc1ccc(-n2nc3ccc(NC(=O)c4cc5ccccc5o4)cc3n2)cc1,0.0,0.0,1.1,-1.0
O=C(N/N=C/c1ccccc1O)c1n[nH]c2c1CCC2,18.4,-0.9,33.1*,-0.7
Cn1c(-c2ccccc2)cn2cc(-c3ccccc3)nc12,-9.3,-0.1,100.0*,-2.3
C/C(=N\NC(=O)c1n[nH]c2c1CCCC2)c1ccc(O)cc1,5.8,-0.1,23.8,-0.7
COc1cccc(C2=NN3C(C2)c2cccc(OC)c2OC3c2cc(OC)c(OC)c(OC)c2)c1 (stereo not given),2.7,0.0,32.3*,-1.1
CCCCN(CCCC)c1nc(N)ncc1[N+](=O)[O-],3.4,0.0,34.3*,1.0
CCC(C)N(C(=O)CCl)C1CCS(=O)(=O)C1 (stereo not given),11.6,-0.1,56.1*,2.2
O=C(CN1CC[n+]2c(-c3cccs3)csc21)c1ccccc1,8.9,0.0,32.1*,0.0
Cc1ccc(C(=O)Nc2sc(C)c(C)c2C(=O)O)cc1,-4.0,0.0,48.6*,-2.0
COC(=O)c1ccc(C)c(NS(=O)(=O)c2ccc3ccccc3c2)c1,-2.7,-0.2,53.2*,0.6
CC1=C(C(=O)OCc2ccc3c(c2)OCO3)C(c2ccccc2)NC(=O)N1 (stereo not given),15.1,0.0,50.9*,1.0
CCc1ccc(-n2c(=S)sc3c(=O)n(-c4ccccc4OC)c(SCc4nc5ccccc5[nH]4)nc32)cc1,9.9,0.0,5.6,-0.5
Cc1ccc(C)c(/C=C2\SC(N)=NC2=O)c1,-1.8,-0.1,-6.9,-0.2
Cc1cccc(C)c1-n1c(=S)sc2c(=O)n(-c3ccccc3)c(SCc3ccccc3F)nc21,18.5,0.0,45.9*,2.0
O=[N+]([O-])/C(=C/c1ccc2c(c1)OCCO2)c1ccccc1,9.0,-0.1,65.2*,-1.1
C/C=C/COC(=O)c1[nH]c2c(c1C)C(=O)CC(c1cccs1)C2 (stereo not given),0.2,-0.1,42.5*,2.1
Cc1nnc(NC(=O)CSc2nc3c(c(=O)n2C)SCC3)s1,5.0,0.3,7.5,-0.9
SMILES,MITF primary,FBW7 activator,TEAD-YAP block,GPR151 ag
CCN(CC)c1ccc(N=Nc2ncn[nH]2)cc1,35.8,-2.0,44.4*,-1.0
CC(C)(C)OC(=O)N1CCC(c2nc(-c3ccncc3)no2)CC1,-12.8,-0.2,4.4,1.6
O=C(CSc1nc2ccccc2c2nc(-c3ccccc3)nn12)c1ccc(Cl)c(Cl)c1,6.3,0.3,-4.5,-0.5
CCN(CC)c1ccc2cc(-c3nc4ccccc4n3C)c(=O)oc2c1,-1.6,0.7,32.6*,0.5
CC(=O)c1cccc(NC(=O)COC(=O)c2ccc(Cl)c(N)c2)c1,-2.9,-0.1,-3.3,-0.3
Cc1cc(NC(=O)CCN2CCN(C/C=C/c3ccccc3)CC2)ccc1Br,3.3,0.0,15.0,1.0
COC(=O)COc1ccc2c(=O)c(-c3ccc(Cl)cc3)c(C(F)(F)F)oc2c1,9.6,0.0,1.9,-0.9
COc1cccc(C2CC(c3c(O)cc(C)oc3=O)=NCCS2)c1OC (stereo not given),-8.6,0.2,42.4*,1.7
COc1ccc(-c2nc3ncnc(NCCOc4ccccc4)c3[nH]2)cn1,3.4,0.0,36.0*,0.5
Cc1noc(C)c1C(=O)NCC1Cc2cc(-c3ccc(S(C)(=O)=O)cc3)ccc2O1 (stereo not given),-13.4,-0.1,7.9,0.1
COCCN=c1scc(-c2cccc3ccccc23)n1/N=C/c1ccc[nH]1,9.6,-0.3,42.7*,1.8
C#CCn1c(=NC(=O)C2COc3ccccc3O2)sc2cc(OC)c(OC)cc21 (stereo not given),8.4,-0.1,34.7*,1.1

# Screening results as filed in PubChem.
